Hit rate of the full screen: of about 2,100 compounds, about 760 (36%) were called active. Not all results are given here. Unmarked numbers belong to inactive results.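 The calls were made as follows: active = thallium-flux fluorescence traces judged by eye to show enhanced or reduced glutamate response, manual score 1 or -1, so both directions (some results past the limit were not filed as active); inactive = the rest, including fluorescent or raised-baseline compounds.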

The nature of the assay: non-GIRK thallium flux modulation in mGlu8 cells, confirmation, counter-screen for GIRK activator project, cell-based, HEK-293 rmGlu8, no GIRK (AID 623868).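 Also: extra codes mark interference with 3 for fluorescent and 4 for baseline rise.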 The following applies: thallium flux fluorescence, at 10 µM, actives lie on both sides, codes: 1 enhancer, -1 blocker, 0 none, thallium stimulus containing EC20 glutamate. In general terms: Counterscreens check selectivity or assay interference.
For the molecule `CCOC(=O)c1nn(-c2ccc(F)cc2)c(C)c1C(C)=O`, the manual score was 0.

Regarding `CCN(C(=O)CSc1nc2ccccc2n1CCc1ccccc1)C1CCS(=O)(=O)C1` (stereo not given), the manual score was 0.

Take `Cc1c(NC(=S)NC(NC(=O)CC(C)C)C(Cl)(Cl)Cl)c(=O)n(-c2ccccc2)n1C` (stereo not given): the manual score is 0.

On to `Cc1cc(O)c(C(C[N+](=O)[O-])c2ccc(Cl)cc2Cl)c(=O)o1` (stereo not given), for which the manual score is 0.

In the case of `Fc1ccccc1NC(=S)N/N=C/c1ccccc1Br`, the manual score is 1 (active).

`C/C(=N\NC(=S)Nc1cccc(C)c1)c1cccc(N)c1`: the manual score is 1 (active).

As to `CCCC(=O)Nc1ccccc1N1CCN(C(=O)c2ccccc2)CC1`, the manual score is -1 (active).

As to `Cc1cc2c(cc1C)C(=O)NC(C)(C)C2`, the manual score was 0.

Regarding `CCCn1c(=N)n(CC(O)COc2cccc(C)c2)c2ccccc21` (stereo not given), the manual score was 0.

For the molecule `O=C(COc1ccc(Cl)cc1Cl)NC(=S)N1CCCc2ccccc21`, the manual score was 1 (active).

In the case of `CN1CCN(CC(=O)N2c3ccccc3C(C)(c3ccc(Cl)cc3)CC2(C)C)CC1` (stereo not given), the manual score was 0.

Turning to `CCn1c(O)c(N=NC(=O)CNc2cccc(C)c2)c2ccccc21`, the manual score is 1 (active).

Turning to `Cn1cc(S(=O)(=O)Nc2ccc(F)cc2F)c(=O)n(C)c1=O`, the manual score is 0.

Regarding `CC(C)C1Cc2c(sc3[nH]c(=S)n(Cc4ccccc4)c(=O)c23)CO1` (stereo not given), the manual score is 1 (active).

Regarding `CN(C)Cc1c(O)ccc2occ(C(O)c3ccccc3)c12` (stereo not given), the manual score was 0.

Regarding `Cc1[nH]n(-c2ccccc2)c(=O)c1N=Nc1nccs1`, the manual score was 1 (active).

Turning to `c1ccc2c(N3CCCCCC3)nc(-c3ccncc3)nc2c1`, the manual score is 0.

In the case of `O=C(NC(=S)NCc1ccc(-c2nc3ccccc3s2)cc1)c1ccco1`, the manual score is 1 (active).

With `Cc1nc(C)c(C(=O)Nc2ccc(Oc3ccccc3)cc2)o1`, the manual score was 0.

`O=c1c2cc(F)ccc2[nH]c(=S)n1CCCN1CCOCC1`: the manual score was 0.

For `Cc1ccc(NC(=O)COC(=O)/C=C/c2ccco2)cc1S(=O)(=O)N(C)C`, the manual score was 0.

Consider `COCCN=c1scc(-c2cccs2)n1/N=C/c1ccc(O)c(O)c1O`, for which the manual score is 0.

As for `O=C(NC(=S)Nc1ccccc1N1CCOCC1)c1cccs1`, the manual score is 1 (active).

For `COc1ccc(C(=O)NC(=S)N2CCC(C)CC2)cc1`, the manual score was 1 (active).

For the molecule `CN1CCN(CC(=O)N2c3ccccc3C(C)(c3ccccc3)CC2(C)C)CC1` (stereo not given), the manual score is 0.

`CCc1cc(-c2n[nH]c(=S)n2C(C)c2ccccc2)cs1` (stereo not given): the manual score was 1 (active).

Take `O=C(NC(=S)Nc1ccccc1Cl)c1csnn1`: the manual score is 1 (active).

Regarding `N#CC1=C(N)Oc2n[nH]c(-c3cccs3)c2C1c1ccco1` (stereo not given), the manual score was 3.

In the case of `CCn1c(SCc2nc(-c3ccccc3)no2)nc2ccccc21`, the manual score is 0.

As for `COc1cc(CNCCc2c[nH]c3ccccc23)ccc1OCc1ccc(F)cc1`, the manual score was 0.

Values taken from PubChem BioAssay AID623868 (Vanderbilt High Throughput Screening Facility, 2012).
